The results in this text go back to PubChem BioAssay (NCATS).

In assay [1] the target is alpha-glucosidase (Oryza sativa, rice) (UniProt Q653V4). In words: Counterscreen for Glucocerebrosidase Inhibitors: qHTS Assay for Rice alpha-Glucosidase at pH 5.0 (AID 997).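 Further: 0% = full activity with enzyme and -100% = basal without enzyme.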 The method, boiled down: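 Rice alpha-glucosidase (4 nM final) with 400 uM 4-methylumbelliferyl-alpha-D-glucopyranoside in citrate buffer pH 5.0, 20 min at room temperature, stopped at pH 10; fluorescence 365/440 nm, compounds 0.7 nM–77 uM, AC50 from Hill fits.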
For orientation: A counterscreen serves to expose hits that act by an unwanted route or on another target.

A short description of assay [2]: Validation of Assay for Modulators of Lamin A Splicing (AID 1459; active means well fitted curve in the direction sought with a large enough effect in the signal ratio; the % refers to the signal ratio;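 further: cells exposed to compound for two days before reading; 0% is about no effect; ratio rise marks activators and ratio drop marks inhibitors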). The gist of the method:
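Readout: ratio of GFP (500-530 nm) to RFP (575-640 nm) total object intensity by 488 nm laser-scanning cytometry after 48 hrs. Cells were HeLa S3 clones carrying lamin A-EGFP minigene plus DsRed2 viability reporter; vehicle 0.5% DMSO final.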

The nature of assay [3]: qHTS Assay for Lipid Storage Modulators (AID 1519; calls by dose curve; on activity change, negative = inhibition: on the % scale 0 is the no-effect control and ±100 the full control effect). The following applies: Drosophila S3 cells, BODIPY lipid droplet/cell ratio, laser cytometry, cells loaded with oleic acid. The gist of the method:
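Cells seeded at 5,000 per well were treated with compounds over a concentration series and loaded with oleic acid (400 uM, as added). Lipid droplet fluorescence (488 nm excitation, 500-530 nm channel) was read by laser-scanning cytometry and normalized to 20 uM Triacsin C.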
In general terms: qHTS replaces the single test concentration by a dilution series.

Assay [4] deals with DNA repair nuclease/redox regulator APEX1 (Homo sapiens) (UniProt P27695). In words: qHTS Validation Assay for Inhibitors of the Human Apurinic/apyrimidinic Endonuclease 1 (APE1) (AID 1705;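 further: TAMRA fluorescence gain over two minutes as APE1 cuts a quenched THF abasic duplex; on the % scale 0 is the no-effect control and ±100 the full control effect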). The method, boiled down: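 Read-out: TAMRA fluorescence (525 nm ex, 598 nm em) from cleavage of a quenched THF abasic-site duplex, 50 nM final; activity taken as intensity change between third and first of three reads 60 s apart.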

Assay [5] in a line: Counterscreen for APE1 Inhibitors: Fluorescent Dye Displacement Validation Assay (AID 1707).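 Further: plate controls were ThO with dsDNA and no compound for no effect and ThO without dsDNA for full effect.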 The method, boiled down: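 ThO 250 nM + dsDNA 50 nM (THF abasic site, 5'-TAMRA), Tris-HCl pH7.5/50mM NaCl/2 mM MgCl2/0.01% Tween-20; compounds pin-transferred; ex 480/em 540 nm endpoint. Neutral = no compound; no-DNA ThO wells = negative control.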
Assay [6] concerns the target Endonuclease 4 (Escherichia coli (strain K12)) (UniProt P0A6C1). In words: Counterscreen for APE1 Inhibitors: qHTS Validation Assay for Inhibitors of Endonuclease IV (AID 1708). Further: on the % scale 0 is the no-effect control and ±100 the full control effect. The gist of the method: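 Concentration-response counterscreen run identically to the APE1 assay: 15 min room-temperature preincubation of 2 nM enzyme with compound, reaction started with 50 nM quenched abasic DNA, progress taken from kinetic fluorescence.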

The nature of assay [7]: qHTS for differential inhibitors of proliferation of Plasmodium falciparum line D10 (AID 1877).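 Further: parasites grown with compound for 72 h before DNA staining.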 Further: potency means the concentration at half of the fitted maximal effect.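 On activity change, negative = inhibition: plate controls were vehicle wells for no effect and reference inhibitor wells for full effect.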
A short description of assay [8]: qHTS for differential inhibitors of proliferation of Plasmodium falciparum line Dd2 (AID 1882). Further: nearly all actives have a fitted effect of over 65% in size. Further: potency means the concentration at half of the fitted maximal effect.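 On activity change, negative = inhibition: plate controls were DMSO vehicle for no effect and 0.29 µM artemisinin for full effect.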 The following applies: Potency: Plasmodium falciparum Dd2 proliferation inhibition. The method, boiled down:
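Dd2-infected erythrocytes (0.3% parasitemia, 2.5% hematocrit final) incubated with compound 72 h at 37 C, 5% CO2; lysed with saponin/Triton buffer containing SYBR Green I, incubated overnight in the dark, then read by fluorescence (485/535 nm). Normalized to 0.29 uM artemisinin and DMSO.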

Assay [9] can be described thus: qHTS for differential inhibitors of proliferation of Plasmodium falciparum line W2 (AID 1883).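 Further: parasites grown with compound for 72 h before lysis and staining.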 Further: potency means the concentration at half of the fitted maximal effect.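 On activity change, negative = inhibition: 0% = vehicle wells and -100% = control inhibitor wells.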 The following applies: Potency: Plasmodium falciparum W2 proliferation inhibition.
For assay [10], the target named is Ferritin light chain (Equus caballus) (UniProt P02791). In words: qHTS Validation Assay for Identification of Novel General Anesthetics (AID 2323). Further: on the % scale 0 is the no-effect control and ±100 the full control effect. The gist of the method:
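10 uM horse-spleen apoferritin + 1-AMA (50% saturated, PBS); cpd pin-transferred, 10 min RT. Ex 380/Em 535 nm endpoint. Activity normalized between free 1-AMA and 1-AMA/apoferritin; 4-parameter Hill fit of concentration-response.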

The target in assay [11] is ATP-dependent DNA helicase Q1 (Homo sapiens) (UniProt P46063). In words: qHTS Validation Assay for Inhibitors of RecQ-Like Dna Helicase 1 (RECQ1) (AID 2353).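 Further: plate controls were DMSO vehicle for no effect and enzyme-free control for full effect.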 The method, boiled down: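 50 nM RECQ1T1 preincubated 15 min with compound in Tris pH 8.0 buffer with MgCl2, DTT, Tween-20 and 2.5 ug/ml poly(dI-dC); started with 200 nM TAMRA/BHQ-2 forked duplex and 2 mM ATP. Unwinding read as fluorescence (525/598 nm), two reads 2 h apart.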

A short description of assay [12]: Cytometric Cell-Based qHTS for Inhibitors of the mTORC1 Signaling Pathway in MEF (Tsc2-/-, p53-/-) Cells (AID 2660).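 Further: percent of cells above a phospho-rpS6 to PI ratio cutoff in each well; plate controls were DMSO for no effect and rapamycin for full effect.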 The gist of the method:
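Percent of cells positive for normalized phospho-S6 staining is reported, with the cutoff set from rapamycin (7.5 nM) versus DMSO wells. Tsc2-/-, p53-/- MEFs received compound for 24 hrs.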

A short description of assay [13]: High Content Imaging Cell-Based qHTS for Inhibitors of the mTORC1 Signaling Pathway in MEF (Tsc2-/-, p53-/-) Cells (AID 2666).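 Further: percent of cells scored positive for phospho-rpS6 Ser235/236 immunostaining by imaging.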 The following applies: at 38.3 µM (top of the series). The method, boiled down:
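Read-out: % positive cells per well, with thresholds from highest- and lowest-signal wells, based on phospho-rpS6 (Ser235/236) intensity normalized to Hoechst nuclear stain. Cells: Tsc2-/-, p53-/- MEFs carrying empty vector; compound 24 hrs, 37 degree Celsius.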

The nature of assay [14]: qHTS for differential inhibitors of proliferation of Plasmodium falciparum line 7G8 (AID 1815).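 Further: parasite growth measured after three days of incubation.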 Further: potency means the concentration at half of the fitted maximal effect.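 On activity change, negative = inhibition: plate controls were vehicle wells for no effect and reference inhibitor wells for full effect.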
Assay [15] can be described thus: qHTS for differential inhibitors of proliferation of Plasmodium falciparum line GB4 (AID 1816).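 Further: parasite growth measured after 72 h incubation.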 Further: potency means the concentration at half of the fitted maximal effect.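 On activity change, negative = inhibition: 0% = vehicle DMSO and -100% = reference inhibitor.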 Conditions: Potency: Plasmodium falciparum GB4 proliferation inhibition.
The nature of assay [16]: qHTS for differential inhibitors of proliferation of Plasmodium falciparum line 3D7 (AID 1876). Further: potency means the concentration at half of the fitted maximal effect.
The nature of assay [17]: qHTS for differential inhibitors of proliferation of Plasmodium falciparum line HB3 (AID 1886).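 Further: parasites grown with compound for 72 h before SYBR Green readout.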 Further: potency means the concentration at half of the fitted maximal effect.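 On activity change, negative = inhibition: plate controls were vehicle for no effect and reference inhibitor for full effect.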 The following applies: Potency: Plasmodium falciparum HB3 proliferation inhibition.
Assay [18] is described as follows: qHTS Assay for Modulators of Human Peripheral Myelin Protein 22 (PMP22) Expression/Activity (AID 1967; active means well fitted curve in the direction sought with a large enough effect in the signal ratio; the % refers to the signal ratio;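 further: 0% = untreated cells and 100% end not stated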). The gist of the method:
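Mouse MSC80 Schwann line, Pmp22 promoter–CBG68 reporter, EF-alpha–CBR internal control. 24h compound exposure, 37 °C/5% CO2, DMEM + 10% FBS. Readout: corrected green/red luminescence ratio, normalized to untreated cells; concentration-response curves fitted and classified.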

Assay [19] has as its target RecQ-like DNA helicase BLM (Homo sapiens) (UniProt P54132). In words: qHTS Validation Assay for Inhibitors of Bloom's syndrome helicase (BLM) (AID 2364).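 Further: plate controls were DMSO vehicle for no effect and enzyme-free control for full effect.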 The method, boiled down:
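BLM 50 nM in 25 mM Tris-HCl pH 8.0, 5 mM NaCl, 2 mM MgCl2, 1 mM DTT, 0.01% Tween-20, 2.5 ug/ml poly(dI-dC); 15 min cpd preinc, RT. Start: 200 nM forked DNA + 2 mM ATP (final). TAMRA read, 2 reads 2 h apart.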

Setting [20] is: measured here: cell count channel max response.
Setting [21] is: measured here: lipid channel max response.

Several values for one entry are separate records, joined by “and”; a condition that tells them apart may be missing. Equal values may be shown once. Results filed as inconclusive are left out. Activity calls are given as the source filed them. Unless noted, the call rests on the fitted dose curve; in most records, active means well fitted curve in the direction sought with a large enough effect; inconclusive means small, poorly fitted or top-dose-only effect, or another doubt; inactive means no such curve, though single readings can be large; an effect the other way counts as inactive or inconclusive.

Chain of Ferritin light chain (Equus caballus) (P02791 2-175 limits assumed): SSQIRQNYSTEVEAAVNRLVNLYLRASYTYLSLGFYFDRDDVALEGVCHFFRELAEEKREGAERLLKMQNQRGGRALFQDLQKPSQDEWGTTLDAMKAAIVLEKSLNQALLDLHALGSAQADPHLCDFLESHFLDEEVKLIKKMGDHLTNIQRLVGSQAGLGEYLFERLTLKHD
Chain of RecQ-like DNA helicase BLM (Homo sapiens) (P54132 whole entry, looked up): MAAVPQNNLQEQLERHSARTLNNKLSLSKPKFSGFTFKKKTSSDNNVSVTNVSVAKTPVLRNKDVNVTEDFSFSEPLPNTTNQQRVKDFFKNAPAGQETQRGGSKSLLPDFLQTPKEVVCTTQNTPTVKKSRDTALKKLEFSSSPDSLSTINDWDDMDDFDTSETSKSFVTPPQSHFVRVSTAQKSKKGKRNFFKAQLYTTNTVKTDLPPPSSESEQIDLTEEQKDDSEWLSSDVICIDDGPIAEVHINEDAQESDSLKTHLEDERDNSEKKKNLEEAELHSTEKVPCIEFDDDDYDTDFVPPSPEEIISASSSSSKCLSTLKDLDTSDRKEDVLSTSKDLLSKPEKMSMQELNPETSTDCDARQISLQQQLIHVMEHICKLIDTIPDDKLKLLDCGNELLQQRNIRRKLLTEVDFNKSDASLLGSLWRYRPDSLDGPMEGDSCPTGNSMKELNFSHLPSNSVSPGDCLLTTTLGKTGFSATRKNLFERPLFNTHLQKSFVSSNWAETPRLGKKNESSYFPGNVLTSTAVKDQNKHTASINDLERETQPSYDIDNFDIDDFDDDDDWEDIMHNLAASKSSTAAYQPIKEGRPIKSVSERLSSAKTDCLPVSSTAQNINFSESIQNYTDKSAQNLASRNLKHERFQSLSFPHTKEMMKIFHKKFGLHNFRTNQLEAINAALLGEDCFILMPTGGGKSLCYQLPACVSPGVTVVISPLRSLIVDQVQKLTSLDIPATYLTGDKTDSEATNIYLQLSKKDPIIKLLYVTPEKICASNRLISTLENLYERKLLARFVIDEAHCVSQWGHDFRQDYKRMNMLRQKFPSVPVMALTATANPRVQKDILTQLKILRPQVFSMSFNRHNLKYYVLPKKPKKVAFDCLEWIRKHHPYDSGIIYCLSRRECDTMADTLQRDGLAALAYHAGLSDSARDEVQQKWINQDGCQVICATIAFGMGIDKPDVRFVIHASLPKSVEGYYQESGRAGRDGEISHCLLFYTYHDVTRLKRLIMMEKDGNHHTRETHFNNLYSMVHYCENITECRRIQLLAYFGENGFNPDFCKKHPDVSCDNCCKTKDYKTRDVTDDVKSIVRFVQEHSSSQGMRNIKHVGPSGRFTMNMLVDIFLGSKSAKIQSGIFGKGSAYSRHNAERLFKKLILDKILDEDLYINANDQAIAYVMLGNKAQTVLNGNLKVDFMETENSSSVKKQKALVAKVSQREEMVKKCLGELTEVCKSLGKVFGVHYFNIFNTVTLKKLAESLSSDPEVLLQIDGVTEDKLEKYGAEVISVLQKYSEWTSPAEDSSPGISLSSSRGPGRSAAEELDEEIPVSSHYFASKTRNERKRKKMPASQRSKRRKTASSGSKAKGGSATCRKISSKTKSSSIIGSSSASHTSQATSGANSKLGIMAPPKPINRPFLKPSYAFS
Chain of ATP-dependent DNA helicase Q1 (Homo sapiens) (P46063 whole entry, looked up): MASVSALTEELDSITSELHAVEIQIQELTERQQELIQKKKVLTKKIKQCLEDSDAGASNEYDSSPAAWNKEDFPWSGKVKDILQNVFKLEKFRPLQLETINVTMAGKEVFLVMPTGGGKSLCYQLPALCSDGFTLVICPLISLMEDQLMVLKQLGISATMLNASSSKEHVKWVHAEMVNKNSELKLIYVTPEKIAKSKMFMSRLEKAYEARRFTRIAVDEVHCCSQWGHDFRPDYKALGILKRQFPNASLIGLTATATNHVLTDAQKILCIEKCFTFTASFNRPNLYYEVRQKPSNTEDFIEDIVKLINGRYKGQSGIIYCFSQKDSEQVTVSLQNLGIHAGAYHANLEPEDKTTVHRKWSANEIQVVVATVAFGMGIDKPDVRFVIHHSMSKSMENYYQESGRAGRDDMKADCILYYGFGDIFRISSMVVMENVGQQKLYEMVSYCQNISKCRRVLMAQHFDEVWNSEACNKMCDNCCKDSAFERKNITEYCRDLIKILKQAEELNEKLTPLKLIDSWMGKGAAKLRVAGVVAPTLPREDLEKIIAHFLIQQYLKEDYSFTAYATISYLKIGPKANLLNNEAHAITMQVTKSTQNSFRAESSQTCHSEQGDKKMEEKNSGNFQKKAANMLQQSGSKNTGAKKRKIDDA
Chain of DNA repair nuclease/redox regulator APEX1 (Homo sapiens) (P27695 whole entry, looked up): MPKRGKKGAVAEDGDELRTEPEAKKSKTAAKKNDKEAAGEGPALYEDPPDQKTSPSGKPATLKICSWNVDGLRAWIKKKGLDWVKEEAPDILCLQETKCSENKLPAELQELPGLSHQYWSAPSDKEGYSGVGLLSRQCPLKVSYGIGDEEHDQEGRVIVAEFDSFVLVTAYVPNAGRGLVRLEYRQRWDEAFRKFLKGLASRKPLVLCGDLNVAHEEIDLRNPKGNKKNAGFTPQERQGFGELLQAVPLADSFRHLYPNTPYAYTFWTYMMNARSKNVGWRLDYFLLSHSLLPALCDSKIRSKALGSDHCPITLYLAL

Consider `Cc1ccc(N(CC2=NCCN2)c2cccc(O)c2)cc1`, for which the result in assay [1], in assay [2], in assay [4], in [5], in assay [6] and in assay [10] was inactive. For the same compound, the result in assay [11], in assay [12] and in assay [13] was inactive. Besides, the activity change, negative = inhibition in assay [3] (at 25.7 µM (top of the series)) was 1.77% (inactive); in [3] (at 57.5 µM (top of the series)), 11.7% (inactive) and 0.54% (inactive). Moreover, the max response is -12.1% and 5.79% and 62.4% in assay [3] (setting [20]); -8.46% and 20.7% and 65.8% in [3] (setting [21]). Moreover, the Potency result in assay [7] and in assay [8] was “inactive” each time. In [9], the Potency is 11200 nM (active).

As to `CCN(CC)CCCC(C)Nc1ccnc2cc(Cl)ccc12` (stereo not given), the compound was classed as inactive in [2], in assay [4], in assay [5], in assay [18], in [10] and in assay [11]. The outcome in assay [12] and in assay [13] was inactive. Besides, the activity change, negative = inhibition in [3] (at 57.5 µM (top of the series)) is 4.83% (inactive). The max response was determined as 12.7% in [3] (setting [20]) and 21.7% in assay [3] (setting [21]). Also, the Potency was 2510 nM (active) in assay [14]; 1780 nM (active) in assay [15]; 112 nM (active) in [16]; 316 nM (active) in [7]; 10000 nM (active) in assay [8]; 2240 nM (active) in assay [9]. Further, the Potency in [17] is 282 nM (active). Also, in assay [19], the Potency result is “inactive”.

Regarding `NC(=O)c1cnccn1`, the result in [1], in [4], in [5], in assay [6], in [10] and in assay [11] was inactive. For the same compound, the compound was called inactive in assay [12] and in assay [13]. Moreover, in [3] (at 57.5 µM (top of the series)), the activity change, negative = inhibition was 8.38% (inactive). Besides, the max response in assay [3] (setting [20]) was 10.7%; in assay [3] (setting [21]), 23.4%. In addition, the Potency result in assay [14], in [15], in assay [16], in assay [7], in [8] and in assay [9] was “inactive” each time. The Potency entry in assay [17] and in assay [19] was “inactive” in each case.

Take `O=C1CCC(N2C(=O)c3ccccc3C2=O)C(=O)N1` (stereo not given): the outcome in assay [2], in [4], in assay [5], in assay [6], in [18] and in [10] was inactive. Also, the result in assay [11], in assay [12] and in assay [13] was inactive. In addition, the activity change, negative = inhibition in assay [3] (at 57.5 µM (top of the series)) was 4.49% (inactive) and -2.08% (inactive). For the same compound, the max response in assay [3] (setting [20]) is 6.67% and -27.8%; in assay [3] (setting [21]) it was 12.7% and -27.8%. Also, the Potency entry in assay [14], in [15], in assay [16], in [7], in assay [8] and in [9] was “inactive” in each case. In addition, the Potency entry in assay [17] is “inactive”.

Take `N=c1nc(N2CCCCC2)cc(N)n1O`: the compound was classed as inactive in assay [1], in assay [2], in assay [4], in [5], in assay [6] and in assay [18]. For the same compound, the compound was called inactive in [10], in [11], in assay [12] and in [13]. The activity change, negative = inhibition in [3] (at 25.7 µM (top of the series)) is 0.0649% (inactive); in [3] (at 57.5 µM (top of the series)), 3.81% (inactive) and 8.57% (inactive). Also, the max response is -1.22% and 19% and 16.9% in assay [3] (setting [20]); 1.34% and 23.5% and 29.3% in assay [3] (setting [21]). The Potency entry in assay [14], in assay [15], in assay [16], in assay [7], in assay [8] and in assay [9] was “inactive” in each case. The Potency entry in [17] and in assay [19] was “inactive” throughout.
